Pf growth 48h = Primary qHTS for delayed death inhibitors of the malarial parasite plastid, 48 hour incubation; P. falciparum luciferase growth in erythrocytes, 48 h; Potency, µM (series often up to 28.7 µM), inactives show at the highest dose activity change, negative = inhibition, actives largely listed as inhibitors; 310,000 compounds, 5.9% hits; AID 504832, 2011; active = well fitted inhibition curve with a large enough effect; inconclusive = small, poorly fitted or top-dose-only effect, or another doubt; inactive = no such curve, though single readings can be large or run the other way; note: potency is the fitted concentration of half-maximal effect; % is set by controls: 0 for no effect and ±100 for the full control effect
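Read-out is firefly luciferase luminescence from an integrated reporter in P. falciparum, so falling signal marks reduced parasite growth. Infected erythrocytes were at 2% hematocrit and 0.1% parasitemia (final) in Albumax-supplemented RPMI 1640.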
NS1 inh = qHTS Assay for Inhibitors of Influenza NS1 Protein Function; Potency, µM (highest dose often 46.1 µM), without a hit: at the top dose activity, positive = more growth; 270,000 compounds, 0.4% hits; AID 2326, 2010; note: potency is the fitted concentration of half-maximal effect; actives are rising curves; nearly all actives have a fitted effect of over 50% in size
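Compounds were scored for reversing the slow growth caused by influenza A NS1 in S. cerevisiae, measured by optical density at 600 nm. Assay medium contained 2% galactose at pH 6.0; NS1-free yeast of the same strain were the positive control.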
CHX counter = Cycloheximide Counterscreen for Small Molecule Inhibitors of Shiga Toxin; cell reporter, cycloheximide protein synthesis inhibition counterscreen; max response, %; 300,000 compounds, 12% hits; AID 2314, 2010; in the data active = max response mostly above about 13%, no sharp cut-off; inactive = mostly below about 14%; note: read at 38.3 µM for the half of the compounds with a filed dose; 0% is about no effect
Pf growth 96h = Primary qHTS for delayed death inhibitors of the malarial parasite plastid, 96 hour incubation; P. falciparum luciferase reporter growth, 96 h; Potency, µM (highest dose often 28.7 µM), for the others: at the top dose activity change, negative = inhibition, hits mostly inhibitors; 320,000 compounds, 6.9% hits; active = well fitted inhibition curve with a large enough effect; inconclusive = small, poorly fitted or top-dose-only effect, or another doubt; inactive = no such curve, though single readings can be large or run the other way; note: potency is the fitted concentration of half-maximal effect; % is set by controls: 0 for no effect and ±100 for the full control effect
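Cell-based qHTS: luciferase-tagged P. falciparum in erythrocytes (2% hematocrit, 0.05% parasitemia final) incubated with compounds for 96 hours, 37 C, 5% CO2; luciferase detection reagent then added and luminescence measured.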
Shiga toxin inh = A qHTS for Small Molecule Inhibitors of Shiga Toxin; Vero cells, Shiga toxin protein synthesis inhibition reporter; inhibition, % at 38.7 µM; 290,000 compounds, 9.2% hits; AID 2315, 2010; in the data active = inhibition mostly above about 28%, no sharp cut-off; inactive = mostly below about 43%; note: 0% is about no effect
SARS PLpro yeast = qHTS of Yeast-based Assay for SARS-CoV PLP; S. cerevisiae expressing SARS-CoV PLpro, growth rescue; Potency, µM (highest dose often 32.9 µM), for the others: at the top dose activity, positive = growth rescue, actives largely listed as activators; 330,000 compounds, 0.19% hits; note: potency is the fitted concentration of half-maximal effect; 0% is about no effect; nearly all actives have a fitted effect of over 55% in size
An asterisk follows results filed as active; ? = inconclusive; nt = no result given; + = active, no number; [ ] = dose if it differs, or a comment. Compounds with a hit are over-represented: about 21% of the library has one in this group of screens. Unless noted, calls come from the whole dose curve.

SMILES	Pf growth 48h	NS1 inh	CHX counter	Pf growth 96h	Shiga toxin inh	SARS PLpro yeast
Cc1cccc(NC(=O)c2ccc3c(c2)CCN3S(C)(=O)=O)c1	2%	-9%	29*	9%	47*	-9%
O=C(CC(SCCO)c1ccc2c(c1)OCO2)c1cccs1 (stereo not given)	58%	-22%	29*	?	59	7%
O=S(=O)(NCCC1=CCCCC1)c1ccccc1Cl	?	nt	nt	-10%	nt	4%[6.58 µM]
Cc1ccc(S(=O)(=O)NCCC(=O)OCC(=O)NC(=O)c2cccn2C)cc1	?	0%	-2	39%	-8	2%
O=C(/C=C/c1ccco1)NCC1(c2ccccc2)CCCC1	?	-12%	105*	146%	48*	-16%
CC(=O)c1cccc(NS(=O)(=O)c2ccc(N/C=C\C(=O)c3ccc(C)cc3)cc2)c1	?	-2%	13	?	15	-7%
CC(C)(C)c1nnc(N/N=C/c2ccc(Br)cc2)n(N)c1=O	20%	13%	55*	-13%	64*	-1%
Cc1ccc(C)c(N2N=C(C(=O)Nc3cccnc3)CCC2=O)c1	12%	nt	nt	-11%	nt	-1%
O=C(NCCc1ccccc1)c1cc(=O)c2ccccc2o1	25%	-3%	23	?	28	-1%
CCOc1ccc(-c2nnn(CC(=O)NCc3ccc(C)cc3)n2)cc1	1%	nt	10	7.4µM*	18	-5%
Nc1cc[n+](CC(=O)c2ccc3c(c2)OCCO3)cc1	4.7µM*	14%	-4	?	-7	13%
CCc1ccc(Nc2cnn(-c3nc4ccccc4s3)c(=O)c2Cl)cc1	52%	11%	71*	?	84*	5%
Cc1ccccc1OCc1nnc(SCC(=O)NCc2ccccc2)n1C	-18%	-15%	-3	nt	-11	-1%
CN(Cc1cn[nH]c1-c1ccc(-c2ccccc2)cc1)CC1CCOCC1	2%	-1%	17*	-22%	38	-2%
COc1cc(C2c3c(oc4ccccc4c3=O)C(=O)N2c2nccs2)ccc1O (stereo not given)	-3%	?	1	-7%	-4	0%
Oc1csc(Cc2nc(-c3ccc(-c4ccccc4)cc3)cs2)n1	61%	6%	27*	4%	53*	-4%
O=C(/C=C/c1ccccc1)Nc1nc(-c2ccncc2)cs1	?	nt	28*	?	35	-10%
N#Cc1ccc(C23OCCN2CCn2c3c3ccccc3[n+]2[O-])cc1 (stereo not given)	nt	nt	nt	nt	nt	7%
CCCc1nnc(-c2ccc(OC)cc2)o1	38%	-23%	34*	102%	+	5%
CCOc1ccc(OCCSc2nc(C)cc(=O)[nH]2)cc1	28%	-13%	30*	?	124*	-1%
O=[N+]([O-])c1ccc(/C=N\N2CCN(c3ccc(Cl)cc3)CC2)cc1	58%	2%	-1	60%	12	18%
Cc1ccc(NC(=O)c2ccccc2NC(=O)CCC(=O)O)cc1	62%	-2%	45*	?	19*	16%
COc1ccc(C)cc1S(=O)(=O)N(CC(=O)N1CCCC1)c1ccccc1	-24%	-1%	3	?	-2	1%
CC(=O)c1cc(C(=O)Nc2ccc(C(=O)O)cc2)oc1C	13%	3%	-4	nt	19	-5%
O=C(CSc1nc(C2CC2)nc2ccccc12)N1c2ccccc2Sc2ccccc21	?	12%	-2	?	-7	-1%
SMILES	Pf growth 48h	NS1 inh	CHX counter	Pf growth 96h	Shiga toxin inh	SARS PLpro yeast
COc1ccc(F)cc1S(=O)(=O)NC1CCCC1	-7%	-6%	-4	nt	-29	3%
CCOC(=O)c1cc(C#N)c(Oc2ccc(F)cc2)nc1-c1ccccc1	?	-2%	-2	34%	13	-7%
O=[N+]([O-])C(=C1Nc2ccccc2N1)/C(Cl)=C(/Cl)Br	3%	9%	0	-3%	-6	-18%
Cc1ccc(-c2n[nH]c(=O)c3ccccc23)cc1S(=O)(=O)N(C)CCO	20%	2%	-2	nt	-8	-8%
O=C(COC(=O)c1ccc(Br)o1)Nc1ccc(Br)cc1	-14%	nt	nt	52%	nt	2%
O=C(O)c1cn(-c2ccc(F)cc2)c(=O)c2ccccc12	10%	0%	6	36%	10	0%
O=C(CSc1nnc(COc2ccccc2F)n1-c1ccccc1)NCc1ccco1	?	-7%	19*	nt	53*	8%
C=CCC1(CC=C)CCCN1Cc1nc(COc2ccccc2)no1	?	9%	1	?	-3	0%
O=C1c2ccccc2C(=O)N1CSc1nnc(Nc2ccccc2F)s1	53%	13%	22*	15%	30	20%
COc1ccccc1NS(=O)(=O)c1cc([N+](=O)[O-])ccc1N/N=C/c1sc(N2CCOCC2)nc1-c1ccccc1	3.3µM*	7%	-2	?	14	21%
COC(CNC(=O)c1ccc(CS(=O)(=O)c2ccc(Br)cc2)o1)OC	-26%[0.00184 µM]	-1%	-6	5%	6	1%
Cc1ccc(S(=O)(=O)N2CCC(C(=O)Nc3nnc(-c4ccc(F)cc4)s3)CC2)cc1	0%	-3%	5	-16%	-3	?
CSc1nsc(N/N=C/c2ccccc2)c1C#N	142%	nt	30*	?	51*	-3%
O=C1Nc2ccccc2C12OC1CCCCC1O2 (stereo not given)	12µM*	12%	-1	3.7µM*	12	2%
COc1ccccc1CNC(=O)c1sccc1-c1ccccc1	?	-11%	0	?	11	-4%
COc1cccc(OCc2cc(C3Nc4ccccc4C(=O)N3Cc3ccco3)ccc2OC)c1 (stereo not given)	8.3µM*	16%	8	-7%	14	-8%
Cc1ccc(C(=O)NC(C)c2ccccc2)o1 (stereo not given)	1%	8%	-1	-8%	11	8%
CC(C)NC(=O)c1noc2cc([N+](=O)[O-])ccc12	43%	-3%	12*	43%	104*	7%
Cc1ccc2c(CN3CCN(Cc4ccccc4)CC3)cc(=O)oc2c1	?	-1%	-7	?	18	-1%
CN1CCN(CCCN2c3ccccc3Sc3ccc(Cl)cc32)CC1	9.3µM*	-30%	-5	9.3µM*	-19	-30%

Compound activity deposited in PubChem by National Center for Advancing Translational Sciences (NCATS).
